Laboratory results taken from the supplement of paper PMC10849652.
Of roughly 7,900 targets only a part is listed; those with a hit were picked by preference. About 0.6% of all pairs of compound and target were hits.

Tests used:
Assay in all cases: log2 fold change, soluble protein after heating vs DMSO (PISA); higher = thermal stabilisation; K562 cells, 10 uM, 30 min; active = over 0.2 and 3.5 SD of the protein, either way, in both replicates (recomputed)
IRAK-1-4 Inhibitor I = compound: C1COCCN1CCN2C3=CC=CC=C3N=C2NC(=O)C4=CC(=CC=C4)[N+](=O)[O-] [IRAK-1-4 Inhibitor I]
In short: (§1)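 K562 cells at 2×10^6 cells/mL were treated with 10 μM compound for 30 min. Aliquots were heated for 3 min across 48°C-58°C, pooled, and extracted in PBS with 0.5% NP-40 at 4°C; soluble protein was the supernatant after 21,000xg for 90 min. Soluble protein was quantified by TMTpro 16plex LC-MS/MS with channel sums equalised, and reported as log2 fold change in thermal stability against DMSO controls, with values from duplicates.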

ibrutinib = compound: C=CC(=O)N1CCC[C@@H](n2nc(-c3ccc(Oc4ccccc4)cc3)c3c(N)ncnc32)C1 [ibrutinib]
In short: as §1

[1] = compound: CC(=O)c1cnc2ccc(-c3cc(Cl)c(O)c(Cl)c3)nc2c1N[C@H]1CC[C@H](CN(C)C)CC1
In short: as §1

ralimetinib = compound: CC(C)(C)Cn1c(N)nc2ccc(-c3[nH]c(C(C)(C)C)nc3-c3ccc(F)cc3)nc21 [ralimetinib]
In short: as §1

[2] = compound: CC(C)(O)CC(=O)NCCn1ccc2ncnc(Nc3ccc(Oc4cccc(C(F)(F)F)c4)c(Cl)c3)c21
In short: as §1

[3] = compound: CC(C)C[C@@H](C=O)NC(=O)[C@H](CC(C)C)NC(=O)[C@H](CC(C)C)NC(=O)OCc1ccccc1
In short: as §1

pinometostat = compound: CC(C)N(C[C@H]1O[C@@H](n2cnc3c(N)ncnc32)[C@H](O)[C@@H]1O)[C@H]1C[C@@H](CCc2nc3cc(C(C)(C)C)ccc3[nH]2)C1 [pinometostat]
In short: as §1

[4] = compound: CC1=C(C(CC(=O)N1)C2=CC=C(C=C2)C(F)(F)F)C(=O)NC3=C(C=C4C(=C3)C=NN4)F
In short: as §1

[5] = compound: CC1=C(C2=C(C=C1)C(=O)C3=CC=CC=C3N2CCCN)C
In short: as §1

[6] = compound: CC1=C(C=C(C=C1)NC(=O)C2=CC(=CC=C2)C(C)(C)C#N)NC3=CC4=C(C=C3)N=CN(C4=O)C
In short: as §1

[7] = compound: CC1=C(C=C(C=C1)NC(=O)C2=CC(=CC=C2)N(C)C)NC(=O)C3=CC=C(C=C3)O
In short: as §1

[8] = compound: CC1=CC=C(C=C1)SC2=C3C=C(SC3=CN=C2)C(=O)N
In short: as §1

[9] = compound: CC1=NC(=CC=C1)C2=C(N=C(N2)C(C)(C)C)C3=CC4=NC=CN=C4C=C3
In short: as §1

Nexturastat A = compound: CCCCN(Cc1ccc(C(=O)NO)cc1)C(=O)Nc1ccccc1 [Nexturastat A]
In short: as §1

vemurafenib = compound: CCCS(=O)(=O)Nc1ccc(F)c(C(=O)c2c[nH]c3ncc(-c4ccc(Cl)cc4)cc23)c1F [vemurafenib]
In short: as §1

[10] = compound: CCCS(=O)(=O)Nc1ccc(F)c(C(=O)c2c[nH]c3ncc(Cl)cc23)c1F
In short: as §1

[11] = compound: CCCc1cc(C)[nH]c(=O)c1CNC(=O)c1cc(-c2ccnc(N3CCN(C)CC3)c2)cc2c1cnn2C(C)C
In short: as §1

barasertib = compound: CCN(CCCOc1ccc2c(Nc3cc(CC(=O)Nc4cccc(F)c4)[nH]n3)ncnc2c1)CCOP(=O)(O)O [barasertib]
In short: as §1

[12] = compound: CC(C)C1=C2N=C(C=C(N2N=C1)NCC3=CC=CC=C3)NCCCCCCN
In short: as §1

givinostat = compound: CCN(CC)Cc1ccc2cc(COC(=O)Nc3ccc(C(=O)NO)cc3)ccc2c1 [givinostat]
In short: as §1

Measured: log2 fold change

SRXN1 (UniProt Q9BYN0)
inactive: IRAK-1-4 Inhibitor I -0.291 | ibrutinib -0.013 | [1] 0.12 | ralimetinib -0.134 | [2] -0.201 | [3] -0.024 | pinometostat 0.187 | [4] 0.045 | [5] -0.026 | [6] -0.149 | [7] 0.01 | [8] 0.04 | [9] 0.089 | Nexturastat A -0.036 | vemurafenib 0.142 | [10] 0.017 | [11] -0.027 | barasertib 0.012

SRFBP1 (UniProt Q8NEF9)
inactive: IRAK-1-4 Inhibitor I -0.081 | ibrutinib -0.037 | [1] -0.099 | ralimetinib -0.022 | [2] 0.091 | [12] 0.137 | [3] 0.25 | pinometostat 0.018 | [4] 0.21 | [5] 0.023 | [6] 0.008 | [7] -0.019 | [8] -0.127 | [9] -0.025 | Nexturastat A 0.111 | [10] -0.012 | [11] -0.012 | givinostat -0.061 | barasertib -0.045

SLC8B1 (UniProt Q6J4K2)
inactive: IRAK-1-4 Inhibitor I 0.096 | ibrutinib -0.091 | [1] 0.112 | ralimetinib -0.093 | [12] -0.378 | [3] 0.048 | pinometostat 0.019 | [7] 0.038 | [8] -0.28 | [9] -0.022 | vemurafenib -0.075 | [10] -0.021 | givinostat 0.069 | barasertib -0.167

THAP9 (UniProt Q9H5L6)
inactive: IRAK-1-4 Inhibitor I 0.07 | ibrutinib 0.002 | [1] -0.105 | ralimetinib 0.178 | [3] -0.025 | pinometostat -0.035 | [4] 0.027 | [7] 0.017 | [9] -0.065 | [11] -0.463 | barasertib 0.121

TIMM21 (UniProt Q9BVV7)
UniProt Q9BVV7, sequence (Q9BVV7 whole entry, looked up): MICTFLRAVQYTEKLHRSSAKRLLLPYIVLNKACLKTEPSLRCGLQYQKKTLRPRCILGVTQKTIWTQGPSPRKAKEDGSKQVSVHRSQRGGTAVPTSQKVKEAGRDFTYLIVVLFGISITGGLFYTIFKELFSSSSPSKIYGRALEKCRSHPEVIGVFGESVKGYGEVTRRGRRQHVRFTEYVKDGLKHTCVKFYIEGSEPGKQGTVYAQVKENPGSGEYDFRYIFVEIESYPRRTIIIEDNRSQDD
inactive: IRAK-1-4 Inhibitor I -0.009 | ibrutinib -0.02 | [1] -0.026 | ralimetinib -0.01 | [2] 0.011 | [12] -0.169 | [3] 0.099 | pinometostat -0.02 | [4] -0.013 | [5] 0.063 | [6] 0.014 | [7] 0.008 | [8] 0.035 | [9] 0.058 | Nexturastat A -0.121 | vemurafenib 0.032 | [10] 0.067 | [11] -0.005 | givinostat 0.005 | barasertib 0.034

SLC39A11 (UniProt Q8N1S5)
inactive: IRAK-1-4 Inhibitor I 0.092 | ibrutinib 0.066 | [1] 0.051 | ralimetinib 0.012 | [12] -0.117 | [3] -0.051 | pinometostat -0.085 | [4] -0.024 | [5] 0.07 | [6] 0.046 | [7] 0.372 | [8] -0.057 | [9] 0.045 | vemurafenib 0.055 | [10] -0.026 | [11] -0.009 | givinostat 0.074 | barasertib -0.002

SNW1 (UniProt Q13573)
inactive: IRAK-1-4 Inhibitor I 0.004 | ibrutinib 0.024 | [1] 0.197 | ralimetinib 0.021 | [2] 0.024 | [12] 0.149 | [3] 0.075 | pinometostat -0.008 | [4] -0.015 | [6] -0.035 | [7] 0.041 | [8] -0.017 | [9] 0 | Nexturastat A 0.074 | vemurafenib -0.04 | [10] -0.017 | [11] -0.045 | givinostat -0.041 | barasertib -0.02
active: [5] 0.23

SULT1A1 (UniProt P50225)
UniProt P50225, sequence (P50225 whole entry, looked up): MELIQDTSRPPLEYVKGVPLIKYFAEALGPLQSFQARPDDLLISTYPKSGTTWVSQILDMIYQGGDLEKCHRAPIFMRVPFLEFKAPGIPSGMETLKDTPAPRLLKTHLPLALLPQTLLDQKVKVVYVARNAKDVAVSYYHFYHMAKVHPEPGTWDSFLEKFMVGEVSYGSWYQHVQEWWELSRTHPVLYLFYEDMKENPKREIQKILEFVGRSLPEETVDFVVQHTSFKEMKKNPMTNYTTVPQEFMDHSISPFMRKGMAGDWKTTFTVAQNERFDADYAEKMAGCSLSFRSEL
inactive: IRAK-1-4 Inhibitor I -0.077 | ibrutinib 0.044 | [1] -0.099 | ralimetinib -0.029 | [2] -0.104 | [12] -0.104 | [3] -0.056 | pinometostat 0.001 | [4] 0.014 | [5] 0.048 | [6] 0.015 | [7] 0.162 | [8] -0.022 | [9] 0.025 | Nexturastat A -0.023 | vemurafenib 0.135 | [10] 0.037 | [11] 0.092 | givinostat 0.044 | barasertib 0.068

STX17 (UniProt P56962)
UniProt P56962, sequence (P56962 whole entry, looked up): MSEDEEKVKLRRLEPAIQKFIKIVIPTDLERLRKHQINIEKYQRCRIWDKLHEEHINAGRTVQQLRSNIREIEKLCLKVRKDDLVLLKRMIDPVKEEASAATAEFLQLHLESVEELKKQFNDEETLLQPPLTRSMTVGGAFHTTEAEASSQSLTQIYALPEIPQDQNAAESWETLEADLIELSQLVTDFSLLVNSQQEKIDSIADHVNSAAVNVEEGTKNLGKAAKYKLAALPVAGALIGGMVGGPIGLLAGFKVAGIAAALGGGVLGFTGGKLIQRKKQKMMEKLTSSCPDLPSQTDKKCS
inactive: IRAK-1-4 Inhibitor I -0.062 | ibrutinib 0.002 | [1] 0.031 | ralimetinib 0.037 | [2] -0.063 | [12] -0.235 | [3] 0.028 | pinometostat 0.006 | [4] 0.062 | [5] 0.138 | [6] -0.036 | [7] -0.064 | [8] -0.023 | [9] 0.039 | Nexturastat A 0.126 | vemurafenib 0.12 | [10] 0.12 | [11] -0.07 | givinostat 0.152 | barasertib 0.011

TBC1D20 isoform 3 (UniProt Q96BZ9)
UniProt Q96BZ9, sequence (Q96BZ9 whole entry, looked up): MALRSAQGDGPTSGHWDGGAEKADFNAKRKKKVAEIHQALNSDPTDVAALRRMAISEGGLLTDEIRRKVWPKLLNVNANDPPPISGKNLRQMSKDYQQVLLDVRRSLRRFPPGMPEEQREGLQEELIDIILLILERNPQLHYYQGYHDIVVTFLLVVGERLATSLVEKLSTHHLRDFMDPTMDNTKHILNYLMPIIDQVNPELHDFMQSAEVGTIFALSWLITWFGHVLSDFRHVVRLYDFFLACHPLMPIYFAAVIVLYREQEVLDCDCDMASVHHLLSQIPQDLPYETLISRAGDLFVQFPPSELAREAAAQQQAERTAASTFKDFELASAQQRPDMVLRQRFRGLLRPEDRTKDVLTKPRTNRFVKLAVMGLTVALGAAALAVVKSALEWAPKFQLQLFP
inactive: IRAK-1-4 Inhibitor I 0.02 | ibrutinib 0.004 | [1] -0.124 | ralimetinib -0.104 | [2] -0.087 | [12] -0.099 | [3] -0.017 | pinometostat 0 | [4] -0.061 | [6] -0.048 | [7] 0.04 | [8] 0.128 | [9] 0.037 | Nexturastat A 0 | vemurafenib 0.083 | [10] 0.166 | [11] -0.14 | givinostat 0.076 | barasertib 0.034

TM9SF2 (UniProt Q99805)
active: [12] -0.436
inactive: IRAK-1-4 Inhibitor I 0.06 | ibrutinib 0.01 | [1] -0.04 | ralimetinib -0.049 | [2] 0.021 | [3] -0.012 | pinometostat -0.003 | [4] 0.008 | [5] 0.027 | [6] 0.056 | [7] -0.009 | [8] -0.005 | [9] -0.001 | Nexturastat A -0.039 | vemurafenib -0.03 | [10] 0.018 | [11] -0.004 | givinostat -0.019 | barasertib 0.035

SMARCA4 (UniProt P51532)
UniProt P51532, sequence (P51532 whole entry, looked up): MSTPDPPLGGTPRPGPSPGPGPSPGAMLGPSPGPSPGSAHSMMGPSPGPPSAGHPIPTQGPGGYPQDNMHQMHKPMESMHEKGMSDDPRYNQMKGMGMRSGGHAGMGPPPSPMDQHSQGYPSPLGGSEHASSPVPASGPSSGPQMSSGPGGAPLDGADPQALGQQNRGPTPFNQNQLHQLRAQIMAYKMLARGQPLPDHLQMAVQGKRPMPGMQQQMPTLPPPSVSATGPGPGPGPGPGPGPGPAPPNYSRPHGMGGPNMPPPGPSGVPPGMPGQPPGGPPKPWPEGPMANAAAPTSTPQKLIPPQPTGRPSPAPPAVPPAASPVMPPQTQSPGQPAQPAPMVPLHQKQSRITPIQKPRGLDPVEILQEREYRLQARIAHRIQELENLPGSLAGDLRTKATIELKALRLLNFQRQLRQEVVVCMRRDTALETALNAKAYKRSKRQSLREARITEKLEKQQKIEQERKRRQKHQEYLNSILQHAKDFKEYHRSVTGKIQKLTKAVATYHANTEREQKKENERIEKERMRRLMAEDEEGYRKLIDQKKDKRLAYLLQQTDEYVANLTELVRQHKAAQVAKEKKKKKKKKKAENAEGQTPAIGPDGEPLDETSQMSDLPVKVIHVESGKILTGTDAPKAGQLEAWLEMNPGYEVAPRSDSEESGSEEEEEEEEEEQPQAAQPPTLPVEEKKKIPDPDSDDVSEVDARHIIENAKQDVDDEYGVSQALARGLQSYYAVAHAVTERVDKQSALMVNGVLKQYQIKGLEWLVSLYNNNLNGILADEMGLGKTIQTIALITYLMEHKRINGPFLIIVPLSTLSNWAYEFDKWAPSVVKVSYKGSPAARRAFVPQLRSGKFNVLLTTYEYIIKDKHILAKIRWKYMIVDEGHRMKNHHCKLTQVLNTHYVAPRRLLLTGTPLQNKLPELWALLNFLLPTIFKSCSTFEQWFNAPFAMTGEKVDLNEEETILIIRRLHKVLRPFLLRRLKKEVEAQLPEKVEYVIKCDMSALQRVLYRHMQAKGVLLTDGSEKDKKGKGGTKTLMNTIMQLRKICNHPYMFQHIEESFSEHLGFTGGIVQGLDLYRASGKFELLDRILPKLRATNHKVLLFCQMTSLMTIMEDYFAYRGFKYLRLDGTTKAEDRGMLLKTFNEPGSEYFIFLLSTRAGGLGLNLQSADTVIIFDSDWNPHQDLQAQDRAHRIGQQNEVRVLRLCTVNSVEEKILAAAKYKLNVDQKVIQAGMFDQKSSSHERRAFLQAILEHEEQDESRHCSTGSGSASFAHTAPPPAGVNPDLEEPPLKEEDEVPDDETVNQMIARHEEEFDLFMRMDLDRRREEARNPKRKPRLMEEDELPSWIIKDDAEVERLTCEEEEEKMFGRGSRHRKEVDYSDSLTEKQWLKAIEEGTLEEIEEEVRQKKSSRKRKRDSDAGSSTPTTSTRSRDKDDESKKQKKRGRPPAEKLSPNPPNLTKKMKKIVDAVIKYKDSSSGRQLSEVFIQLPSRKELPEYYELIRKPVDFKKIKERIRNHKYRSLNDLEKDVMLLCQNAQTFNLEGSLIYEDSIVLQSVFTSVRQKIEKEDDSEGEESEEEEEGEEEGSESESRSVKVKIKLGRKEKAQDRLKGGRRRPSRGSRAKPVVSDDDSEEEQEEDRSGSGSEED
inactive: IRAK-1-4 Inhibitor I -0.155 | ibrutinib -0.136 | [1] -0.056 | ralimetinib 0.255 | [2] 0.027 | [12] -0.397 | [3] 0.16 | pinometostat 0.193 | [6] 0.039 | [7] -0.111 | [8] -0.296 | [9] -0.028 | Nexturastat A 0.351 | vemurafenib -0.261 | [10] -0.556 | [11] -0.084 | givinostat 0.159 | barasertib 0.137

TM7SF3 (UniProt Q9NS93)
active: [12] -0.485
inactive: IRAK-1-4 Inhibitor I -0.06 | ibrutinib 0.014 | [1] 0.055 | ralimetinib -0.068 | [3] 0.01 | pinometostat -0.036 | [4] 0.016 | [5] 0.057 | [6] -0.033 | [7] -0.054 | [8] 0.005 | [9] 0.017 | [10] -0.019 | [11] -0.027 | givinostat 0.06 | barasertib 0.045

TBP (UniProt P20226)
UniProt P20226, sequence (P20226 whole entry, looked up): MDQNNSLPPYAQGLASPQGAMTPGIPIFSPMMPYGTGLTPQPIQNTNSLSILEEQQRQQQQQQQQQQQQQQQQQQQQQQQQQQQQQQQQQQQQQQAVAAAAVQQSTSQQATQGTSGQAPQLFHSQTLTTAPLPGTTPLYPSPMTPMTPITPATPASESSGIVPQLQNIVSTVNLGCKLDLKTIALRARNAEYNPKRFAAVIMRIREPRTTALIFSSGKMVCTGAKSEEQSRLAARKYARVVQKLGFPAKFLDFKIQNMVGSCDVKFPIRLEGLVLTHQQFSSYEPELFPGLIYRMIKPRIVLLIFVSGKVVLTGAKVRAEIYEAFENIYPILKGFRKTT
inactive: IRAK-1-4 Inhibitor I 0.018 | ibrutinib -0.029 | [1] 0.091 | ralimetinib -0.016 | [2] 0.036 | [3] -0.002 | pinometostat -0.019 | [4] -0.046 | [7] -0.04 | [8] -0.056 | [9] -0.071 | Nexturastat A 0.163 | vemurafenib 0.02 | [10] -0.026 | [11] -0.154 | barasertib -0.067
active: [5] 0.528

SPPL2B (UniProt Q8TCT7)
UniProt Q8TCT7, sequence (Q8TCT7 whole entry, looked up): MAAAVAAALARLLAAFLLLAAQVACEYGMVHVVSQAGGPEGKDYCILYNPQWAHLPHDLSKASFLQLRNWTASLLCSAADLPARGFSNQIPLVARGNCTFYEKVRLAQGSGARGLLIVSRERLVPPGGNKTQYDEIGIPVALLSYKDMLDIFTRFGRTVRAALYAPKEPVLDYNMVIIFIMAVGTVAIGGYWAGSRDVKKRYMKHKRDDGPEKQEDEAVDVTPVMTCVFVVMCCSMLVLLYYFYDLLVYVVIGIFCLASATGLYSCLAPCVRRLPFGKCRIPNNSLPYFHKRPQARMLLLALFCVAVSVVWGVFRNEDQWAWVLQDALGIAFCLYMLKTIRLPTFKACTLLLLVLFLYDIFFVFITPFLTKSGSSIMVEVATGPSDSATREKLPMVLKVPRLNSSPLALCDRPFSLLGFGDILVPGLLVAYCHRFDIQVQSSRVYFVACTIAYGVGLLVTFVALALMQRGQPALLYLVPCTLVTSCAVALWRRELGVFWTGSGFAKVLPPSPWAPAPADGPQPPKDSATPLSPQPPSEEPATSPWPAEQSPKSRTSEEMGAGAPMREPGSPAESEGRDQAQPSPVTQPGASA
inactive: IRAK-1-4 Inhibitor I -0.004 | ibrutinib 0.013 | [1] -0.039 | ralimetinib 0.041 | [2] 0.179 | [12] -0.086 | [3] 0.101 | pinometostat -0.032 | [4] 0.049 | [5] 0.02 | [6] -0.097 | [7] 0.004 | [8] 0.089 | [9] 0.041 | Nexturastat A 0.029 | vemurafenib -0.05 | [10] -0.018 | [11] 0.021 | givinostat 0.048 | barasertib 0

SSRP1 (UniProt Q08945)
UniProt Q08945, sequence (Q08945 whole entry, looked up): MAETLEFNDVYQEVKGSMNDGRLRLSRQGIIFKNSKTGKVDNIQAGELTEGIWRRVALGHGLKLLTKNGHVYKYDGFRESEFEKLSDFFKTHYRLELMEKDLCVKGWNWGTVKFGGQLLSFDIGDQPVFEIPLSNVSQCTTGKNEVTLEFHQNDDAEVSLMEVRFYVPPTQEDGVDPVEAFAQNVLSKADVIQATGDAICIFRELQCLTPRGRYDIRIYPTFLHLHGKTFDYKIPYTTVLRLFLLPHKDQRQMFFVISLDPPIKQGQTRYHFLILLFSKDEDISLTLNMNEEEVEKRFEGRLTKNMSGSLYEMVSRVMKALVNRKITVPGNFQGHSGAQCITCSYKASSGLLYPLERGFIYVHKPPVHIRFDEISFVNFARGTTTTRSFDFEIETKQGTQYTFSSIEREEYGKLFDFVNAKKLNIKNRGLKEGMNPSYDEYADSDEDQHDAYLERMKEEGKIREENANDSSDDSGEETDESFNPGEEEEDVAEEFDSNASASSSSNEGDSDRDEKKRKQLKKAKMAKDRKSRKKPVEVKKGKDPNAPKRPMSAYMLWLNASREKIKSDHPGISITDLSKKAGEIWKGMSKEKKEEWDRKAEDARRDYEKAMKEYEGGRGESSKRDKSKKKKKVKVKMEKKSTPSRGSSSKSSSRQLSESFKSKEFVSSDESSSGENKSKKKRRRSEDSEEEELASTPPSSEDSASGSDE
active: [5] -0.554
inactive: IRAK-1-4 Inhibitor I -0.044 | ibrutinib -0.037 | [1] -0.138 | ralimetinib -0.022 | [2] -0.008 | [12] -0.119 | [3] 0 | pinometostat -0.036 | [4] -0.02 | [6] -0.072 | [7] -0.049 | [8] 0.018 | [9] 0.091 | Nexturastat A -0.069 | vemurafenib 0.051 | [10] 0.062 | [11] 0.015 | givinostat 0.033 | barasertib 0.059

SLC29A3 (UniProt Q9BZD2)
inactive: IRAK-1-4 Inhibitor I 0.01 | ibrutinib 0.064 | [1] 0.04 | ralimetinib -0.025 | [2] 0.088 | [12] -0.283 | [3] 0.011 | pinometostat 0.02 | [4] -0.046 | [5] -0.148 | [6] 0.005 | [7] -0.023 | [8] 0.089 | [9] 0 | Nexturastat A 0.124 | vemurafenib -0.097 | [10] -0.128 | [11] 0.017 | givinostat 0.005 | barasertib -0.016

STK38L (UniProt Q9Y2H1)
UniProt Q9Y2H1, sequence (Q9Y2H1 whole entry, looked up): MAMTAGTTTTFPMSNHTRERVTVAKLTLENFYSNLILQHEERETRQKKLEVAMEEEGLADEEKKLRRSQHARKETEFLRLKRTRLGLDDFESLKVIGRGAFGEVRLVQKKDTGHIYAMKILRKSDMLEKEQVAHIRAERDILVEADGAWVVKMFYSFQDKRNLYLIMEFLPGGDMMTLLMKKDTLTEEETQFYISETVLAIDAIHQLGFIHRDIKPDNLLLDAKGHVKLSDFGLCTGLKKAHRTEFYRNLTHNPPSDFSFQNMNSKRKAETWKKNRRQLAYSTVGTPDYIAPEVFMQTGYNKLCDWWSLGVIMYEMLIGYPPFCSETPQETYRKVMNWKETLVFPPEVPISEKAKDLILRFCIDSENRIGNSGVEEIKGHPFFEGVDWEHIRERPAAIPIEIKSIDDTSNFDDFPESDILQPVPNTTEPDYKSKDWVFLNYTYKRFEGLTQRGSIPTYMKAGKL
inactive: IRAK-1-4 Inhibitor I -0.084 | ibrutinib -0.048 | [1] -0.181 | ralimetinib -0.577 | [2] -0.035 | [12] -0.148 | [3] 0.385 | pinometostat 0.051 | [4] 0.013 | [5] -0.023 | [6] -0.044 | [7] 0.165 | [9] 0.056 | Nexturastat A -0.074 | vemurafenib -0.038 | [11] 0.079 | givinostat -0.016 | barasertib 0.064
